High-throughput results (PubChem BioAssay)
A selection: hits, their analogues and other compounds. The true share with any hit is near 6.7%.
T cruzi growth-1 = blocks T. cruzi growth in NIH3T3 culture | 77,000 compounds, 5.9% hits | T. cruzi beta-gal in NIH3T3, GalScreen luminescence, 90 h | inhibition, % at 8.34 µM | AID 624255;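 active = mean inhibition above about 93%, with at least 55% of replicates each passing it, limit read from the data, passing the limit was not always enough; inconclusive = only one of those two conditions holds; inactive = neither condition holds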
Pf Dd2 inh = P. falciparum Dd2 growth inhibition; activity change, % at 10 µM; SYBR Green, 72 h; active compounds read low; 94,000 compounds, 2.3% hits; in the data active = activity change below about -80%; inconclusive = no clear call, values can overlap the other calls
C diff growth = blocks growth of Clostridium difficile | Clostridium difficile clinical isolate growth, OD600, 24 h; active compounds read low | growth activity, negative = inhibition, % at 16 µg/mL (by protocol) | 86,000 compounds, 0.25% hits;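 active = mean growth activity at or below -80% and every replicate also at or below -80%; inconclusive = mean at or below -80% but some replicate above -80%; inactive = mean growth activity above -80%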;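 also: 0% = DMSO wells and -100% = levofloxacin 16 µg/mL wells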
T cruzi growth-2 = Trypanosoma cruzi proliferation inhibition. shares compounds with T cruzi growth-1. T. cruzi beta-gal in NIH3T3, GalScreen luminescence, 90 h. inhibition, % at 8.35 µM. 5,600 compounds, 72% hits. AID 651739;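 active = mean replicate inhibition above about 95% and at least 55% of replicates individually reaching it, limit read from the data; inconclusive = only one of the two criteria is met; inactive = neither criterion is met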
T cruzi growth-3 = inhibitors of T. cruzi proliferation. shares compounds with T cruzi growth-1. T. cruzi beta-gal in NIH3T3, GalScreen luminescence, 90 h. inhibition, % at 2.09 µM. 5,600 compounds, 21% hits;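 active = mean inhibition above about 95%, with at least 55% of replicates also reaching it, limit read from the data; inconclusive = meets just one of the two conditions; inactive = meets neither condition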;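 also: plate controls were neutral control median for no effect and positive control median for full effect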
3T3 cytotox = NIH/3T3 (mouse) viability loss; shares compounds with T cruzi growth-1; NIH/3T3 viability, CellTiter-Glo ATP luminescence, 90 h; cytotoxicity (signal decrease), % at 8.35 µM; 5,600 compounds, 14% hits; AID 651742;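 active = mean signal decrease across replicates above about 35% based on untreated-well scatter, with enough replicates individually passing, limit read from the data; inconclusive = no rule stated though some were filed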;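 also: 0% = median of neutral control wells and 100% = median of positive control wells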
NIH3T3 tox 2 = cytotoxicity in mouse NIH/3T3 fibroblasts; shares compounds with T cruzi growth-1; NIH/3T3 viability, CellTiter-Glo ATP luminescence, 90 h; inhibition, % at 24.9 µM; 5,600 compounds, 56% hits;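 active = mean loss of cell viability signal at or above a set limit, and enough replicates individually reaching it; inconclusive = meets only the mean limit or only the replicate share; inactive = meets neither condition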;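 also: 0% = median of neutral control wells and 100% = median of positive control wells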
Starred values were filed as active, the others as inactive; ? = inconclusive; . = no result shown.

SMILES	T cruzi growth-1	Pf Dd2 inh	C diff growth	T cruzi growth-2	T cruzi growth-3	3T3 cytotox	NIH3T3 tox 2
COc1ccc(NC(=O)Nc2ccc3c(c2)[C@H]2C[C@H](CC(=O)N4CCN(C)CC4)O[C@H](CO)[C@H]2O3)cc1	47	4	-3	.	.	.	.
C[C@@H]1CN([C@@H](C)CO)C(=O)c2cc(NS(=O)(=O)c3ccc(Cl)cc3)ccc2O[C@@H](C)CCCCO[C@H]1CN(C)Cc1ccc(C(F)(F)F)cc1	?	-40	29	80	113*	104*	106*
CN(C)C(=O)c1cccc(-c2ccc([C@H]3[C@@H](CO)N4CCCCN(C(=O)C5CCC5)C[C@@H]34)cc2)c1	105*	-1	-5	91	83	-1	8
C[C@H]1CCCCO[C@H](CN(C)C(=O)Nc2ccc(C(F)(F)F)cc2)[C@@H](C)CN([C@@H](C)CO)C(=O)c2cc(NC(=O)Nc3cccc4ccccc34)ccc2O1	103*	-83*	-19	109*	109*	14	24
C[C@@H]1CCCCO[C@@H](CN(C)S(C)(=O)=O)[C@@H](C)CN([C@H](C)CO)C(=O)c2cc(NC(=O)c3ccncc3)ccc2O1	61	61	4	.	.	.	.
C[C@H](CO)N1C[C@H](C)[C@@H](CN(C)S(C)(=O)=O)Oc2cc(C#Cc3ccc(F)cc3)ccc2S1(=O)=O	106*	-16	1	109*	64	6	52*
Cc1ccc(S(=O)(=O)Nc2ccc3c(c2)C(=O)N([C@@H](C)CO)C[C@@H](C)[C@@H](CN(C)Cc2ccc(Cl)c(Cl)c2)O3)cc1	119*	-14	14	107*	107*	18	103*
COc1ccc(CN(C)C[C@H]2Oc3ccc(NC(=O)Nc4cccc5ccccc45)cc3C(=O)N([C@H](C)CO)C[C@@H]2C)cc1	-2	6	-4	.	.	.	.
CC(C)C#Cc1ccc2c(c1)O[C@@H](CN(C)C(=O)c1ccncc1)[C@@H](C)CN([C@@H](C)CO)S2(=O)=O	102*	2	-1	100*	?	23	45*
NC(=O)[C@H]1[C@@H]2C(=O)O[C@@H](c3ccccc3)[C@@H](c3ccccc3)N2[C@@H](c2ccccc2OCCO)[C@]12C(=O)Nc1ccc(C#CC3(O)CCCCCC3)cc12	.	.	7	.	.	.	.
C/C=C/c1ccc([C@H]2[C@@H](CO)N(CCC(F)(F)F)C23CN(C(=O)CC)C3)cc1	.	-25	8	.	.	.	.
COCCNC(=O)C[C@@H]1C[C@@H]2c3cc(NC(=O)c4ccc5c(c4)OCO5)ccc3O[C@@H]2[C@H](CO)O1	.	8	1	.	.	.	.
Cc1ccc(S(=O)(=O)N(C)C[C@H]2Oc3cc(Br)ccc3S(=O)(=O)N([C@H](C)CO)C[C@H]2C)cc1	67	-6	14	.	.	.	.
C[C@H](CO)N1C[C@H](C)[C@H](CN(C)S(=O)(=O)c2ccc(F)cc2)Oc2cc(C3=CCCC3)ccc2S1(=O)=O	118*	-30	14	108*	78	37*	24*
C[C@@H]1CN([C@@H](C)CO)S(=O)(=O)c2ccc(C3=CCCCC3)cc2O[C@H]1CN(C)Cc1ccccc1F	.	-57	6	.	.	.	.
C[C@@H]1CN([C@H](C)CO)C(=O)c2cc(NC(=O)Nc3ccccc3)ccc2O[C@@H](C)CCCCO[C@H]1CN(C)S(=O)(=O)c1ccccc1	32	-79	.	.	.	.	.
COC(=O)C[C@@H]1CC[C@H]2[C@H](COc3ccc(NC(=O)c4cccc(OC)c4)cc3C(=O)N2C)O1	-14	-1	-4	.	.	.	.
O=C(CC1CC1)N1CC2(C1)[C@H](c1ccccc1)[C@@H](CO)N2Cc1ccc(F)cc1	.	-66	-3	.	.	.	.
C/C=C/c1ccc2c(c1)O[C@H](CN(C)C(=O)c1ccccc1)[C@@H](C)CN([C@@H](C)CO)S2(=O)=O	.	-47	0	.	.	.	.
C[C@@H]1CCCCO[C@H](CN(C)Cc2ccc(Cl)c(Cl)c2)[C@@H](C)CN([C@@H](C)CO)C(=O)c2cc(NC(=O)NC3CCCCC3)ccc2O1	.	-46	3	.	.	.	.
C[C@@H]1CN([C@@H](C)CO)C(=O)c2cc(NS(=O)(=O)c3ccc(F)cc3)ccc2O[C@@H](C)CCCCO[C@@H]1CN(C)S(=O)(=O)c1cccs1	97*	.	-2	108*	2	-27	-11
CC(C)CC#Cc1ccc2c(c1)O[C@H](CN(C)C(=O)NC1CCCC1)[C@@H](C)CN([C@H](C)CO)S2(=O)=O	79	-2	10	.	.	.	.
CC1C=NC(S(=O)(=O)N2CC[C@@H]3[C@H]2c2cc(-c4cccc(F)c4)ccc2N(C)[C@H]3CO)=N1 (stereo partly drawn)	?	-37	-6	105*	77	5	3
Cc1ccc(S(=O)(=O)N(C)C[C@H]2OCCCC[C@H](C)Oc3ccc(NS(=O)(=O)c4cccs4)cc3C(=O)N([C@H](C)CO)C[C@@H]2C)cc1	68	-45	.	.	.	.	.
COc1ccc(NC(=O)Nc2ccc3c(c2)C(=O)N([C@H](C)CO)C[C@@H](C)[C@@H](CN(C)Cc2ccc(Cl)c(Cl)c2)OCCCC[C@H](C)O3)cc1	126*	-75	5	90	110*	2	5
SMILES	T cruzi growth-1	Pf Dd2 inh	C diff growth	T cruzi growth-2	T cruzi growth-3	3T3 cytotox	NIH3T3 tox 2
O=C(C[C@H]1C[C@H]2c3cc(NC(=O)C4CCC4)ccc3O[C@H]2[C@@H](CO)O1)NCc1cccnc1	42	23	-2	.	.	.	.
C[C@@H]1CN([C@@H](C)CO)S(=O)(=O)c2ccc(C3=CCCC3)cc2O[C@@H]1CN(C)C(=O)c1ccc(F)cc1	.	14	1	.	.	.	.
C[C@@H]1CCCCO[C@@H](CN(C)Cc2ccccc2)[C@H](C)CN([C@H](C)CO)C(=O)c2cc(NC(=O)NC3CCCCC3)ccc2O1	?	-56	0	107*	63	3	100*
COc1cccc(S(=O)(=O)N2C[C@@H](O)COC[C@H]3O[C@@H](CC(=O)N4CCN(C)CC4)CC[C@@H]32)c1	30	-2	.	.	.	.	.
CC(C)CC#Cc1ccc2c(c1)O[C@H](CN(C)Cc1ccc(F)cc1)[C@@H](C)CN([C@@H](C)CO)S2(=O)=O	101	-62	19	.	.	.	.
O=C(Nc1ccc(F)cc1)N1CCCCN2[C@H](CO)[C@@H](c3ccc(C#CC4CC4)cc3)[C@H]2C1	113*	-25	13	111*	84	28	105*
C[C@@H]1CCCCO[C@H](CN(C)Cc2ccc3c(c2)OCO3)[C@H](C)CN([C@H](C)CO)C(=O)c2cc(NC(=O)c3ccncc3)ccc2O1	114*	-35	-2	102*	15	-4	-9
CC=Cc1ccc2n(c1=O)C[C@@H]1[C@@H](CO)[C@H](C(=O)NCC(F)(F)F)[C@H]2N1C(=O)C1CCC1 (mixture of isomers)	37	6	2	.	.	.	.
C[C@@H]1CN([C@H](C)CO)C(=O)c2cccc(NC(=O)CCCCCC(=O)Nc3ccccc3N)c2O[C@H]1CN(C)C(=O)Nc1ccccc1	.	-59	1	.	.	.	.
COc1ccc(S(=O)(=O)Nc2ccc3c(c2)C(=O)N([C@@H](C)CO)C[C@H](C)[C@H](CN(C)S(=O)(=O)c2ccc(OC)cc2)OCCCC[C@@H](C)O3)cc1	93*	-65	-3	106*	80	16	23
C[C@@H]1CN([C@H](C)CO)C(=O)c2c(c3ccccc3n2C)-c2ccccc2CO[C@H]1CN(C)C(=O)Nc1ccccc1C(F)(F)F	.	-45	19	.	.	.	.
